Shown are actives, neighbours in structure and some others; about 4% of the full set was active somewhere.
TROY signal inh: TROY signaling inhibition | AID 1347056 | 360,000 compounds, 0.98% hits | inhibition, % at 10 µM | Q293 LMP1-TROYcd NF-kB luciferase reporter, 4 h;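 active means compounds whose plate-normalised and pattern-corrected inhibition of the luciferase reporter signal at the single screening dose is 50% or more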
Peg3 promoter: inhibitors of Peg3 promoter; HeLa PEG-Prom luciferase reporter, luminescence, overnight; inhibition, % at 20 µM; 360,000 compounds, 1.7% hits; AID 588405;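 active means inhibition of at least 50% at 20 µM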
HIF-2a block: blocks HIF-2a reporter activity; 786-0 RCC cells HIF-2a reporter, luciferase luminescence, overnight; inhibition, % at 18.8 µM; 360,000 compounds, 0.72% hits; AID 624352;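 active means inhibition of the luminescence signal of 40% or more relative to plate controls, in a single-dose primary screen at 18.75 µM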
CF NFkB inh: inhibitors of cystic fibrosis induced NF-kB | inhibition, % at 5 µM | KKLEB NF-kB-GFP reporter, PAF-induced, GFP fluorescence overnight | 360,000 compounds, 0.86% hits;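 active means at least 50% inhibition at 5 µM, scaled per plate between neutral and stimulator controls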;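 further: PAF is a Pseudomonas aeruginosa culture filtrate used as stimulus; plate controls were PAF-stimulated DMSO wells for no effect and unstimulated DMSO wells for full effect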
TWEAK Fn14 block: blocks TWEAK-Fn14 interaction in a reporter cell assay. TWEAK-stimulated Fn14 reporter cells, luciferase luminescence, 8 h. inhibition, % at 10 µM. 360,000 compounds, 2% hits. AID 1159606; in the data active means inhibition above about 50%
KKLEB tox: counter-screen for CF NF-kB inhibitors: cytotoxicity | 360,000 compounds, 0.36% hits | KKLEB CF airway cells viability, ATPlite luminescence, overnight; active compounds read low; cells stimulated with P. aeruginosa culture filtrate | activity change (cytotoxicity), % at 5 µM;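 active means corrected activity change at or below -50% at 5 µM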
The depositor's hits bear a star.

`COc1ccc(C(=O)Nc2nc3ccccc3c(=O)[nH]2)cc1` gave TROY signal inh -25.1, Peg3 promoter -102.1, HIF-2a block -128.9, CF NFkB inh -31.6, TWEAK Fn14 block 53.0* and KKLEB tox 26.4.
Cc1c(CN2CCC(CO)(Cc3cccc(C(F)(F)F)c3)CC2)c2ccccc2n1C was read as TROY signal inh 19.2, Peg3 promoter 111.6*, HIF-2a block 4.4, CF NFkB inh 32.1, TWEAK Fn14 block 8.4 and KKLEB tox -18.9.
For O=C(CCCN1C(=O)/C(=C/c2ccc3c(c2)OCO3)SC1=S)Nc1cccc(C(=O)O)c1 the results were TROY signal inh 30.7, Peg3 promoter 27.8, HIF-2a block 87.9*, CF NFkB inh 3.1, TWEAK Fn14 block 55.9* and KKLEB tox -24.4.
Screening NC(CO)c1csc(Nc2ccc(C(=O)c3ccccc3)cc2)n1 (stereo not given) returned TROY signal inh -6.3, Peg3 promoter -21.7, HIF-2a block -27.1, CF NFkB inh 13.5, TWEAK Fn14 block -1.1 and KKLEB tox -11.4.
`CN(C)c1ccc(C=c2c3ccccc3n3c2cc(-c2ccc(Cl)cc2)[n+]3C)cc1` gave TROY signal inh 61.7*, Peg3 promoter 60.6*, HIF-2a block -55.9, CF NFkB inh -111.6, TWEAK Fn14 block 53.9* and KKLEB tox -2.2.
O=C(N/N=C/c1cn(-c2cccs2)nc1-c1ccccc1)c1ccccc1O was read as TROY signal inh 61.9*, Peg3 promoter -101.6, HIF-2a block -137.4, CF NFkB inh 15.4, TWEAK Fn14 block 90.8* and KKLEB tox -1.8.
For Cc1csc(NC(=O)CSc2nnc(-c3ccc(Cl)cc3)n2N)n1 the results were TROY signal inh -12.0, Peg3 promoter 2.1, HIF-2a block 0.3, CF NFkB inh -2.6, TWEAK Fn14 block 2.1 and KKLEB tox 9.7.
`Cc1ccc(CNc2nc(NCC3CC3)nc3ccsc23)c(C)c1` gave TROY signal inh 44.3, Peg3 promoter 76.6*, HIF-2a block 18.6, CF NFkB inh 28.7, TWEAK Fn14 block 25.0 and KKLEB tox -17.0.
Screening N/C(=N\OC(=O)c1ccc(Br)o1)c1ccccn1 returned TROY signal inh 50.5*, Peg3 promoter -167.3, HIF-2a block -134.5, CF NFkB inh -29.6, TWEAK Fn14 block 60.4* and KKLEB tox 5.7.
For Cc1ccc(-n2nnc(-c3cnc4ccccc4c3)n2)cc1 the results were TROY signal inh 18.2, Peg3 promoter -166.1, HIF-2a block -114.8, CF NFkB inh 6.7, TWEAK Fn14 block 63.3* and KKLEB tox -14.1.
COc1ccc(-c2csc(N(Cc3ccccc3)C(=O)COc3ccc(Cl)cc3)n2)cc1 was read as TROY signal inh -7.7, Peg3 promoter 70.4*, HIF-2a block 7.8, CF NFkB inh 20.5, TWEAK Fn14 block -7.6 and KKLEB tox -26.1.
O=C(c1ccc2c(=O)n(Cc3ccc(Cl)cc3)c(=S)[nH]c2c1)N1CCOCC1 was read as TROY signal inh 43.7, Peg3 promoter 43.8, HIF-2a block 37.8, CF NFkB inh -6.2, TWEAK Fn14 block 75.0* and KKLEB tox -0.9.
For CCN(CC)CCn1nc2c3c(cccc3c1=O)-c1ccccc1-2 the results were TROY signal inh -86.9, Peg3 promoter 106.3*, HIF-2a block 13.1, CF NFkB inh -83.0, TWEAK Fn14 block -95.8 and KKLEB tox -5.4.
Screening CC(C)CCN(C(=O)C1CCCC1)c1c(N)n(Cc2ccccc2)c(=O)[nH]c1=O returned TROY signal inh -8.4, Peg3 promoter 9.8, HIF-2a block -2.7, CF NFkB inh -11.3, TWEAK Fn14 block 13.9 and KKLEB tox -0.2.
C[N+]1=C(/C=C/Nc2ccccc2Cl)C(C)(C)c2ccccc21 was read as TROY signal inh 46.2, Peg3 promoter 8.4, HIF-2a block 2.1, CF NFkB inh -34.7, TWEAK Fn14 block 25.6 and KKLEB tox -4.1.
Screening NC(Cc1ccc(Cl)cc1)c1csc(Nc2ccc(C(F)(F)F)cn2)n1 (stereo not given) returned TROY signal inh 0.0, Peg3 promoter 100.9*, HIF-2a block 11.6, CF NFkB inh 27.4, TWEAK Fn14 block 5.4 and KKLEB tox -7.2.
O=C(OCC(=O)c1c[nH]c2ccccc12)c1cccc(S(=O)(=O)N2CCCCCC2)c1 was read as TROY signal inh 0.8, Peg3 promoter 17.9, HIF-2a block -2.5, CF NFkB inh 8.2, TWEAK Fn14 block 52.1* and KKLEB tox 0.5.
For CCN(c1ccccc1)S(=O)(=O)c1ccc(OCc2c(C)noc2C)cc1 the results were TROY signal inh -18.8, Peg3 promoter 8.7, HIF-2a block 23.3, CF NFkB inh -9.1, TWEAK Fn14 block -1.2 and KKLEB tox 6.1.
For COC(=O)C1=C(C)N(Cc2ccco2)C(=O)/C1=C\c1ccc([N+](=O)[O-])cc1 the results were TROY signal inh 12.6, Peg3 promoter 94.5*, HIF-2a block 22.3, CF NFkB inh -23.0, TWEAK Fn14 block -10.1 and KKLEB tox -6.2.
For O=S(=O)(Nc1ccccc1Cl)c1ccc2[nH]c(=S)oc2c1 the results were TROY signal inh 1.6, Peg3 promoter -4.1, HIF-2a block 11.7, CF NFkB inh 11.0, TWEAK Fn14 block 5.0 and KKLEB tox -23.7.
CC(=O)CSc1nnc(-c2ccc3c(c2)OCO3)o1 was read as TROY signal inh 30.9, Peg3 promoter -70.4, HIF-2a block -28.3, CF NFkB inh -18.3, TWEAK Fn14 block 58.0* and KKLEB tox 2.4.
`O=C(COC(=O)C1CC(=O)N(c2ccc3c(c2)OCCO3)C1)NC1CCCc2ccccc21` (stereo not given) gave TROY signal inh 40.6, Peg3 promoter -12.8, HIF-2a block 12.3, CF NFkB inh 9.8, TWEAK Fn14 block 56.1* and KKLEB tox -11.2.
Screening COc1cc(C(=O)Nc2ccc(-c3nc4cc(C)ccc4o3)c(O)c2)cc(OC)c1OC returned TROY signal inh 2.3, Peg3 promoter 69.9*, HIF-2a block -6.4, CF NFkB inh 19.8, TWEAK Fn14 block 51.7* and KKLEB tox -17.2.
`NC(N)=N/N=C/c1ccc(OCc2ccc(Cl)cc2)cc1` gave TROY signal inh -10.5, Peg3 promoter 110.1*, HIF-2a block -124.3, CF NFkB inh 35.4, TWEAK Fn14 block 27.9 and KKLEB tox -31.0.
CCC1CN(C(=O)N2CCC(C(=O)NCc3cc(OC)c(OC)c(OC)c3)CC2)c2ccccc2O1 (stereo not given) was read as TROY signal inh -7.5, Peg3 promoter -88.9, HIF-2a block 9.2, CF NFkB inh 3.5, TWEAK Fn14 block -10.2 and KKLEB tox -6.0.
`Cc1c(NC(=O)CSc2nnc(Nc3ccccc3)s2)c(=O)n(-c2ccccc2)n1C` gave TROY signal inh 22.7, Peg3 promoter 5.5, HIF-2a block -0.8, CF NFkB inh -2.7, TWEAK Fn14 block 8.1 and KKLEB tox -2.1.

High-throughput results (PubChem BioAssay)
